The record followed here is PubChem BioAssay (NCATS).

Assay [1] can be described thus: BET inhibitor-based combinations targeting novel dependencies in MECOM-rearranged (r) AML: SET-2 cell line (AID 2202231). Also: nearly all actives have a fitted effect of over 35% in size.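 As to viability: plate controls were DMSO treated cells for no effect and wells without cells for full effect.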 The note with it: SET-2 AML cells viability, CellTiter-Glo luminescence, 48 h; viability: active compounds read low, concentration not given here. The gist of the method:
(§1)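 Readout: CellTiter-Glo luminescence. Exposure: 48 h, 11 concentrations, 500 cells/well. Metric: AUC and within-line Z-AUC after DMSO/empty-well normalization.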
(In ATP-based viability assays light output follows the ATP content of the culture.)

Assay [2] is described as follows: BET inhibitor-based combinations targeting novel dependencies in MECOM-rearranged (r) AML: OCI-AML3 cell line (AID 2202232). Also: nearly all actives have a fitted effect of over 35% in size.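 As to viability (% of control): plate controls were DMSO vehicle wells for no effect and wells without cells for full effect.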 The note with it: CellTiter-Glo luminescence, 48 h; Potency: OCI-AML3 viability; series mostly up to 46 µM. The gist of the method:
as §1

A short description of assay [3]: BET inhibitor-based combinations targeting novel dependencies in MECOM-rearranged (r) AML: MV-4-11 cell line (AID 2202233). Also: nearly all actives have a fitted effect of over 45% in size.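 As to viability, % of control: plate controls were DMSO for no effect and blank wells for full effect.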 The note with it: MV-4-11 AML viability, CellTiter-Glo luminescence, 48 h; series mostly up to 46 µM. The gist of the method:
(§2)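 Seeding density was 500 cells/well, and drug exposure lasted 48 hr under standard culture conditions. Read-out used CellTiter-Glo reagent with a 15 min room-temperature incubation before luminescence measurement; AUC and Z-AUC summarize the normalized responses.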

Assay [4] in a line: BET inhibitor-based combinations targeting novel dependencies in MECOM-rearranged (r) AML: HNT-34 cell line (AID 2202234). Also: nearly all actives have a fitted effect of over 35% in size.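 As to viability (% of control): plate controls were vehicle wells for no effect and cell-free wells for full effect.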 Conditions: HNT-34 AML viability, CellTiter-Glo luminescence, 48 h; series mostly up to 46 µM. The gist of the method:
as §2

The nature of assay [5]: BET inhibitor-based combinations targeting novel dependencies in MECOM-rearranged (r) AML: UCSD-AML1 cell line (AID 2202235). Also: nearly all actives have a fitted effect of over 40% in size.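 As to viability (% of control): plate controls were DMSO vehicle wells for no effect and blank wells for full effect.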 Conditions: UCSD-AML1 AML cells viability, CellTiter-Glo, 48 h; series mostly up to 46 µM. The gist of the method: as §2
Assay [6] is described as follows: BET inhibitor-based combinations targeting novel dependencies in MECOM-rearranged (r) AML: AML-191 cell line (AID 2202236; also: nearly all actives have a fitted effect of over 35% in size;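 as to viability (% of control): plate controls were vehicle wells for no effect and wells without cells for full effect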). The note with it: AML-191 viability, CellTiter-Glo luminescence, 48 h; series mostly up to 46 µM. The gist of the method: as §1
Assay [7] can be described thus: BET inhibitor-based combinations targeting novel dependencies in MECOM-rearranged (r) AML: AML-194 cell line (AID 2202237; also: nearly all actives have a fitted effect of over 40% in size;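 as to viability (% of control): plate controls were vehicle wells for no effect and wells without cells for full effect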). Conditions: AML-194 (MECOM-r AML) viability, CellTiter-Glo, 48 h; series mostly up to 46 µM. In a few lines: as §1

Inconclusive results are not listed. A number with no mark means an inactive call. Active and inactive are the calls of the source. Calls follow the shape of the dose curve; as a rule, active = well fitted curve in the direction sought with a large enough effect; inconclusive = small, poorly fitted or top-dose-only effect, or another doubt; inactive = no such curve, though single readings can be large; an effect the other way counts as inactive or inconclusive.
Potency is read from the fitted curve at half-maximal effect.

In the case of `O=C(CCc1ccc(O)cc1)c1c(O)cc(O)cc1O[C@@H]1O[C@H](CO)[C@@H](O)[C@H](O)[C@H]1O`, the viability (usually a read-out of living cells in per cent, often relative to untreated cells) in assay [1] was 76.1%. Besides, the Potency entry in assay [2], in assay [3], in assay [4], in assay [5], in assay [6] and in assay [7] was “inactive” throughout.

For `CCc1cc2c(c(OCC(F)(F)F)c(C(=O)NC3CCN(C(=O)CO)CC3)n2C)c(=O)n1CC(=O)c1ccccc1`, the viability in assay [1] was 103%. Moreover, the Potency result in assay [2], in assay [3], in assay [5], in assay [6] and in assay [7] was “inactive” in each case. The Potency in assay [4] is 16600 nM (active).

Take `C[C@@H](OC[C@@]1(c2ccccc2)CC[C@]2(CCC(=O)N2)CN1)c1cc(C(F)(F)F)cc(C(F)(F)F)c1`: the Potency was 20900 nM (active) in assay [1]; 18600 nM (active) in assay [2]; 20900 nM (active) in assay [3]; 18600 nM (active) in assay [4]; 23500 nM (active) in assay [5]; 18600 nM (active) in assay [6]. For the same compound, the Potency in assay [7] was 26300 nM (active).

On to `CN1C/C=C/CCOc2cccc(c2)-c2ccnc(n2)Nc2cccc(c2)C1`, for which the Potency in assay [1] is 118 nM (active); in assay [2] it was 468 nM (active); in assay [3], 417 nM (active); in assay [4], 417 nM (active); in assay [5], 148 nM (active); in assay [6], 296 nM (active). Moreover, the Potency in assay [7] is 372 nM (active).

As to `Cn1cc(C[C@@H](N)C(=O)O)c2ccccc21`, the viability in assay [1] was 113%. The viability (% of control) is 111% [at 8.46 µM] in assay [2]; 100% [at 8.46 µM] in assay [4]; 112% [at 8.46 µM] in assay [5]; 110% [at 8.46 µM] in assay [6]; 109% [at 8.46 µM] in assay [7]. The viability, % of control in assay [3] was 103% [at 8.46 µM].

`COc1ccc(S(=O)(=O)N(CCO)c2ccccc2CN(C)C/C=C/c2ccc(Cl)cc2)cc1`: the Potency is 20900 nM (active) in assay [1]; 14800 nM (active) in assay [2]; 18600 nM (active) in assay [3]; 13200 nM (active) in assay [4]; 16600 nM (active) in assay [5]; 14800 nM (active) in assay [6]. In assay [7], the Potency is 18600 nM (active).

`Cc1c[nH]c2nc(Nc3ccc(N4CCN(C)CC4)c(F)c3)nc(-c3cccc(CC#N)c3)c12`: the Potency is 2630 nM (active) in assay [1]; 2950 nM (active) in assay [2]; 33.2 nM (active) in assay [3]; 662 nM (active) in assay [4]; 742 nM (active) in assay [5]; 742 nM (active) in assay [6]. Also, in assay [7], the Potency was 833 nM (active).

`N#Cc1ccc(C(c2ccc(C#N)cc2)n2cncn2)cc1`: in assay [1], the viability was 96.2%. The Potency result in assay [2], in assay [3], in assay [4], in assay [5], in assay [6] and in assay [7] was “inactive” each time.

As for `CC(/C=C1\SC(=S)N(CC(=O)O)C1=O)=C\c1ccccc1`, the viability in assay [1] is 113%. Moreover, the Potency result in assay [2], in assay [3], in assay [4], in assay [5], in assay [6] and in assay [7] was “inactive” each time.

Regarding `CCc1c(C(=O)NNC(=O)[C@@H](O)c2cc(F)cc(F)c2)ccc(O)c1C`, the viability in assay [1] is 97.8%. Besides, the Potency result in assay [2], in assay [3], in assay [4], in assay [6] and in assay [7] was “inactive” each time. Besides, the Potency in assay [5] is 7420 nM (active).

For `C/C(=N\NC(=S)N1CCC1)c1ccccn1`, the Potency was 59 nM (active) in assay [1]; 37.2 nM (active) in assay [2]; 37.2 nM (active) in assay [3]; 37.2 nM (active) in assay [4]; 41.7 nM (active) in assay [5]; 37.2 nM (active) in assay [6]. Further, in assay [7], the Potency is 41.7 nM (active).

As to `CC[C@H]1OC(=O)[C@H](C)[C@@H](O[C@H]2C[C@@](C)(OC)[C@@H](O)[C@H](C)O2)[C@H](C)[C@@H](O[C@@H]2O[C@H](C)C[C@H](N(C)C)[C@H]2O)[C@](C)(O)C[C@@H](C)C(=O)[C@H](C)[C@@H](O)[C@]1(C)O`, the viability in assay [1] is 113%. The Potency entry in assay [2], in assay [3], in assay [4], in assay [5], in assay [6] and in assay [7] was “inactive” each time.

In the case of `COCc1c(-c2ccc(NC(=O)Nc3cc(C(F)(F)F)ccc3F)c(F)c2)c2c(N)ncnn2c1CN1CCOCC1`, the Potency was 6610 nM (active) in assay [1]; 10500 nM (active) in assay [2]; 26.3 nM (active) in assay [3]; 2350 nM (active) in assay [4]; 6610 nM (active) in assay [5]; 5900 nM (active) in assay [6]. Further, the Potency in assay [7] was 5900 nM (active).

Regarding `CC[C@@]1(O)C(=O)OCc2c1cc1n(c2=O)Cc2c-1nc1cc(F)c(C)c3c1c2[C@@H](N)CC3`, the Potency is 3.7 nM (active) in assay [1]; 5.3 nM (active) in assay [2]; 4.2 nM (active) in assay [3]; 3 nM (active) in assay [4]; 4.2 nM (active) in assay [5]; 8.3 nM (active) in assay [6]. The Potency in assay [7] is 3.7 nM (active).

Ac-PHSCN-NH2: the viability in assay [1] is 109%. The Potency result in assay [2], in assay [3], in assay [4], in assay [5], in assay [6] and in assay [7] was “inactive” in each case.

With `CC1(C)S[C@H]2[C@H](NC(=O)[C@@H](N)c3ccc(O)cc3)C(=O)N2[C@H]1C(=O)O`, the viability in assay [1] was 99.7%. In addition, the Potency entry in assay [2], in assay [3], in assay [4], in assay [5], in assay [6] and in assay [7] was “inactive” throughout.

On to `C[C@]1(C(=O)N(CCCC(=O)O)Cc2cccc(Cl)c2)CCN1C(=O)c1csc2ccccc12`, for which the viability in assay [1] was 108%. Also, the Potency result in assay [2], in assay [3], in assay [4], in assay [5], in assay [6] and in assay [7] was “inactive” in each case.

Turning to `COc1cc2c(cc1OC)CN(CCc1ccc(-n3nnc(-c4cc(OC)c(OC)cc4NC(=O)c4cc(=O)c5ccccc5o4)n3)cc1)CC2`, the viability in assay [1] was 116%. Further, the viability (% of control) in assay [2] was 94.2% [at 0.315 µM]; in assay [4] it was 93.8% [at 0.315 µM]; in assay [5] it was 106% [at 0.315 µM]; in assay [6], 99.1% [at 0.315 µM]; in assay [7], 95.7% [at 0.315 µM]. The viability, % of control in assay [3] was 93.2% [at 0.315 µM].
